Laboratory results taken from PubChem BioAssay (Tox21).
Active and inactive are the calls of the source. Calls follow the shape of the dose curve; as a rule, active = well fitted curve in the direction sought with a large enough effect in the repeat runs; inconclusive = weak or mixed curves; inactive = flat fitted curve, though single readings scatter.

assay: qHTS assay to test for compound auto fluorescence at 460 nm (blue) in HepG2 cell free culture (AID 720685); details: Cell-free culture medium, blue autofluorescence 405/460 nm; series mostly up to 91.3 µM
Summary of the method: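 Cell-free plates of MEM plus 10% FBS received 23 nL compound or DMSO vehicle; blue-channel (405/460 nm) intensity scored against triamterene as reference fluorophore.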

SMILES	outcome
ClC=C(Cl)Cl	inactive
CC(c1ccc(O)cc1)(c1ccc(O)cc1)c1ccc(O)cc1	inactive
C=CC(C)=O	inactive
CC1CC(CC2CCC(N)C(C)C2)CCC1N (stereo unspecified)	inactive
CCN(C)N=O	inactive
II	inactive
O=NN1CCNCC1	inactive
CCCCNP(N)(N)=S	inactive
c1ccc(C2CC2)c(OCC2=NCCN2)c1	inactive
CCOP(=S)(OCC)Oc1nc(Cl)c(Cl)cc1Cl	inactive
CCCCCCC#N	inactive
Cn1sc(Cl)cc1=O	inactive
CCCCCCCCOC(=O)c1ccc(C(=O)OCCCCCCCC)c(C(=O)OCCCCCCCC)c1	inactive
O=NN1CCCCCC1	inactive
CCOc1nc(F)cc2nc(S(=O)(=O)Nc3c(Cl)cccc3Cl)nn12	inactive
CCBr	inactive
Brc1ccc(Oc2ccccc2)cc1	inactive

SMILES	outcome
Cc1ccc2ccccc2c1	inactive
N#CCc1ccccc1	inactive
CC/C(=N\OC/C=C/Cl)C1=C(O)CC(C2CCOCC2)CC1=O (stereo unspecified)	inactive
N#Cc1cc(I)c(O)c(I)c1	inactive
COC(=O)C(Cl)C(=O)OC	inactive
O=[N+]([O-])c1ccccc1CCl	inactive
COc1cc(CC(C)N)cc2c1OCO2 (stereo unspecified)	inactive
Nc1nc(=S)[nH][nH]1	inactive
Nc1nc(N)nc(N)n1	inactive
COCC(C)N(C(=O)CCl)c1c(C)csc1C (stereo unspecified)	inactive
c1ccc(CN2CCNCC2)cc1	inactive
CCCCCCCCCC(=O)O[C@H]1CC[C@H]2[C@@H]3CCC4=CC(=O)CC[C@@H]4[C@H]3CC[C@]12C	inactive
C=CCC1([C@H](C)CCC)C(=O)NC(=O)NC1=O	inactive
CCOP(=O)(OCC)SCCSCC	inactive
Cc1cc(=O)[nH]o1	inactive
IC(I)=C(I)I	inactive
CN1C(=O)NC(=O)C(C)(C2=CCCCC2)C1=O (stereo unspecified)	inactive

assay: qHTS assay to test for compound auto fluorescence at 535 nm (green) in HepG2 cell free culture (AID 720686); details: Cell-free medium, green autofluorescence 485/535 nm; series mostly up to 91.3 µM

SMILES	outcome
ClC=C(Cl)Cl	inactive
CC(c1ccc(O)cc1)(c1ccc(O)cc1)c1ccc(O)cc1	inactive
C=CC(C)=O	inactive
CC1CC(CC2CCC(N)C(C)C2)CCC1N (stereo unspecified)	inactive
CCN(C)N=O	inactive
II	inactive
CCCCNP(N)(N)=S	inactive
CCOP(=S)(OCC)Oc1nc(Cl)c(Cl)cc1Cl	inactive
Cn1sc(Cl)cc1=O	inactive
CCCCCCCCOC(=O)c1ccc(C(=O)OCCCCCCCC)c(C(=O)OCCCCCCCC)c1	inactive
O=NN1CCCCCC1	inactive
CCOc1nc(F)cc2nc(S(=O)(=O)Nc3c(Cl)cccc3Cl)nn12	inactive
CCBr	inactive
N#CCc1ccccc1	inactive
N#Cc1cc(I)c(O)c(I)c1	inactive
COC(=O)C(Cl)C(=O)OC	inactive
O=[N+]([O-])c1ccccc1CCl	inactive
COc1cc(CC(C)N)cc2c1OCO2 (stereo unspecified)	inactive
Nc1nc(=S)[nH][nH]1	inactive
Nc1nc(N)nc(N)n1	inactive
COCC(C)N(C(=O)CCl)c1c(C)csc1C (stereo unspecified)	inactive
CCCCCCCCCC(=O)O[C@H]1CC[C@H]2[C@@H]3CCC4=CC(=O)CC[C@@H]4[C@H]3CC[C@]12C	inactive
C=CCC1([C@H](C)CCC)C(=O)NC(=O)NC1=O	inactive
CCOP(=O)(OCC)SCCSCC	inactive
Cc1cc(=O)[nH]o1	inactive
IC(I)=C(I)I	inactive
CN1C(=O)NC(=O)C(C)(C2=CCCCC2)C1=O (stereo unspecified)	inactive
